OTUD3 inh – inhibitors of human OTUD3 deubiquitinase | 47,000 compounds, 0.7% hits | inhibition, % at 25 µM | OTU domain-containing protein 3 (Homo sapiens), Q5T2D3 | purified OTUD3, Ub-rhodamine fluorescence, 2 h
USP28 inh – inhibitors of human USP28 deubiquitinase; inhibition, % at 25 µM; Ubiquitin carboxyl-terminal hydrolase 28 (Homo sapiens), Q96RU2; 47,000 compounds, 3% hits; purified USP28, Ub-rhodamine cleavage fluorescence, 30 min
USP30 inh – inhibitors of human USP30 deubiquitinase. Ubiquitin carboxyl-terminal hydrolase 30 (Homo sapiens), Q70CQ3. purified USP30, Ub-rhodamine cleavage fluorescence. inhibition, % at 25 µM. 47,000 compounds, 5.3% hits. AID 1645860, 2021
USP17 inh – inhibitors of human USP17 deubiquitinase; purified USP17, Ub-rhodamine cleavage fluorescence, 3 h; Ubiquitin carboxyl-terminal hydrolase 17-like protein 5 (Homo sapiens), A8MUK1; inhibition, % at 50 µM; 47,000 compounds, 6.5% hits
* = called active by the depositor; i = inactive; · = no result shown. Sampled rows, rich in hits. Any-hit rate of the full collection: about 11%. Rule as the data show it: active = inhibition above about 30%; inactive = the rest.

SMILES	OTUD3 inh	USP28 inh	USP30 inh	USP17 inh
CCN1CCN(c2nc(NC(C)C)c3cnn(C)c3n2)CC1	10	7	7	3
COc1ccc(S(=O)(=O)n2c(SCC(=O)Nc3ccc(Oc4ccccc4)cc3)nc3ccccc32)cc1	2	45*	-72	15
O=C(NC1CC1)c1ccn(-c2ccc3ccc(-c4cccnc4)cn23)n1	-176	-236	i	-177
O=C(COC(=O)c1cc2ccccc2oc1=O)Nc1ncccn1	-52	-68	-237	-68
Cc1ccccc1-c1nc(SCC(=O)N2CCCC2)c2c(=O)n(C)c(=O)n(C)c2n1	6	0	43*	9
CCc1ccccc1N(CC)C(=O)c1cccc2c1SCCC2=O	16	20	33*	18
O=C(Nc1ccccc1)N1CCCC2(CCCN2Cc2ccccc2F)C1 (centres undefined)	16	-1	32*	3
CC(=O)NC(Cc1ccc(C)cc1)C(=O)NC1CCN(c2nc(C)cc(C)n2)CC1 (centres undefined)	-2	-5	-8	0
COCCn1cc(OC(=O)c2ccc(F)cc2)c2c1nc(-c1ccc(F)cc1)n1c3ccccc3nc21	-71	-93	-284	-112
COc1ccc(NC(=O)CSc2nc3nc(C)ccc3o2)cc1	15	17	26	17
CCOc1ccc(C(=O)Nc2c(C)nc3cccc(C)n3c2=O)cc1	-9	-4	-32	-2
O=C(Nc1cccc(Cl)c1)N1CCC(c2cc(-c3ccco3)n[nH]2)CC1	33*	39*	-79	64*
COCCOc1cc2n(c(=O)n1)CCc1cc(OC)c(OC)cc1-2	-30	-51	-175	-41
O=C(NCC(c1ccco1)N1CCCCC1)c1ccccc1Br (centres undefined)	7	2	10	4
O=C(c1c(F)cccc1F)N1CCC(c2nc3c(nnn3Cc3ccccc3)c(=O)[nH]2)CC1	-4	-2	4	-5
Cc1nccc(-c2sc(C3CCN(C(=O)c4cscn4)CC3)nc2C)n1	12	6	17	11
CC(C)=CCOc1ccc(C[C@H]2NC(=O)[C@@H](C)NC(=O)[C@@H](Cc3ccc(O)cc3)NC(=O)CNC(=O)[C@H](C)NC(=O)[C@H](Cc3ccccc3)OC2=O)cc1	0	-3	5	13
COc1cc(OC)cc(-n2c(=O)c3sccc3n(CC(=O)c3ccc(F)cc3)c2=O)c1	9	10	56*	20
COc1cccc(N2CCN(c3nc(C)c(Cc4ccccc4)c(=O)[nH]3)CC2)c1	10	8	17	10
Cc1cc(C)n(-c2cccc(C(=O)Nc3ccc4c(c3)CCN4S(C)(=O)=O)c2)n1	0	80*	-10	8
Cc1ccc(S(=O)(=O)c2nnn3c2nc(N2CCN(c4cc(C)ccc4C)CC2)c2ccccc23)cc1	10	1	30*	12
COc1ccc(CCNC(=O)c2c(N)n(-c3cccc(Cl)c3)c3nc4ccccc4nc23)cc1	-29	-22	-102	65*
CC1CCCCN1c1nc(F)c2c(c1F)S(=O)(=O)CCN2Cc1ccccc1 (centres undefined)	7	9	-24	57*
COc1cc(C(=O)COC(=O)c2ccccc2NS(=O)(=O)c2cc(C(C)(C)C)ccc2C)cc(OC)c1OC	0	0	-12	-12
O=C(c1n[nH]c2c1CCCC2)N1CCC(c2ccnc3nc(C(F)(F)F)nn23)CC1	-5	-14	-14	-15
SMILES	OTUD3 inh	USP28 inh	USP30 inh	USP17 inh
O=c1[nH]c2ccc(S(=O)(=O)Nc3ccc(O)c4ccccc34)cc2[nH]1	63*	27	-10	63*
CCn1c(C(=O)O)c(CNCc2ccc3c(c2)OCO3)c2ccc(C)cc21	-1	-2	1	-2
O=C(O)CC1(CC(=O)NCc2cccc(Cl)c2)CCCCC1	-3	-15	-6	4
Fc1cccc(Cn2cc(-c3noc(-c4ccncc4)n3)nn2)c1	8	12	-7	66*
COCC(=O)N1CCC([C@@H]2C[C@H](C(F)(F)F)n3nc(C(C)(C)C)cc3N2)CC1	0	·	·	51*
COC(=O)c1c(NC(=O)c2ccc(N(C)S(C)(=O)=O)cc2)sc2c1CCCC2	-3	-8	-9	-1
Cc1cccc(CN2C(=O)N(Cc3ccccc3)S(=O)(=O)c3ccccc32)c1	17	15	34*	7
O=S(=O)(Nc1cccc(-c2nnc(-c3ccccc3)o2)c1)c1ccccc1	-3	-7	-1	13
Cc1ccc(-c2c(NC(=O)c3cccc([N+](=O)[O-])c3)n(C)c3ccccc3c2=O)cc1	4	14	32*	15
CCCCCCCc1cc(OC(=O)c2c(CCCCCCC)cc(O)cc2O[C@@H]2O[C@H](CO)[C@@H](O)[C@H](O)[C@H]2O)cc(O)c1C(=O)O	102*	102*	110*	102*

Assay outcomes (PubChem)
